VLA-4 inh – inhibition in a human VLA-4 binding assay | P13612 | VLA-4 expressing cells, ligand binding flow cytometry | inhibition, % (about 7 µM as worked out from the volumes in the protocol) | 330,000 tested, 0.2% active | AID 2557; in the data active = inhibition above about 50%
Granule exo inh – lytic granule exocytosis inhibition. TALL-104 LAMP-1 surface exposure, flow cytometry; cells stimulated with thapsigargin and PMA. inhibition, % at 10 µM. 360,000 tested, 0.66% active. AID 651702;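 active = inhibition above about 55%, limit read from the data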
ABCB6 inh 2 – inhibitors of human ABC transporter ABCB6; fluorescence ratio to DMSO, % at 10 µM; Q9NP58; AID 602162; 360,000 tested, 0.19% active; K562-ABCB6 porphyrin accumulation, flow cytometry, 1 h; hits give low values;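 active = fluorescence ratio to DMSO below 75%, the collection mean minus 3 SD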;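 also: signal is porphyrin accumulated inside mitochondria; 100% equals median channel fluorescence of DMSO control wells; lower ratio means ABCB6 inhibition with less porphyrin fluorescence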
CaV13 FRET inh – Primary screen for inhibitors of IQ motif and Ca2+-dependent inactivation inhibitor domain binding in CACNA1D, Förster resonance energy transfer in living cells, …. HEK cells, CFP/YFP FRET ICDI-IQ, plate reader, 10 min; percent FRET-ratio fall versus neutral wells. inhibition, % at 12.3 µM. 340,000 tested, 0.098% active;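 active = mean replicate inhibition of at least 30% and at least 1% of replicates passing that level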;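 also: 0% = median of the neutral control wells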
VLA-4 mod pick – confirmation of allosteric modulators of human VLA-4 integrin. shares compounds with VLA-4 inh. U937 cells, HUTS-21 LIBS mAb binding, flow cytometry; LDV ligand present at threefold Kd. inhibition, % at 6.7 µM. 1,300 tested, 2% active. AID 2813; in the data active = inhibition above about 40%;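 also: 0% = ligand without compound and 100% = no ligand background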
An asterisk follows results filed as active; . = no result given. Compounds with a hit are over-represented: about 1.1% of the library has one in this group of screens.

SMILES	VLA-4 inh	Granule exo inh	ABCB6 inh 2	CaV13 FRET inh	VLA-4 mod pick
Cc1cccc(C(=O)OCC(=O)N(C)c2ccccc2)c1C	3.4	-11.6	95.0	-4.8	0.0
COc1ccc(C2CC(=O)Nc3cc(OC)c(OC)cc32)cc1Br (stereo not given)	8.1	-1.6	105.0	-20.4	6.3
CC(=O)N1CCN(C(=O)Cn2c(=O)oc3ccccc32)CC1	-3.1	-2.8	102.0	.	.
Cc1ccc(C(=O)CC2(O)C(=O)Nc3ccccc32)s1 (stereo not given)	57.9*	-1.4	98.0	-5.9	6.1
Cc1c(Cl)c([N+](=O)[O-])nn1CC(=O)NCc1ccc(Cl)cc1	11.5	0.2	103.0	-3.8	.
CCN(CC)C(=O)Cn1c(=O)oc2ccccc21	6.3	6.3	106.0	-4.8	-13.2
O=c1c2[nH]c3ccc(Br)cc3c2ncn1CCCn1ccnc1	2.7	2.6	104.0	-5.1	7.2
CC(=O)c1ccc(-n2nnnc2SCC(=O)NC2CCCCC2)cc1	-2.6	-1.0	102.0	-5.9	.
Cc1nc2nc(SCC(=O)c3cccc([N+](=O)[O-])c3)[nH]c2cc1Br	43.9	6.2	125.0	-4.5	-9.3
O=C(N/N=C/c1ccc(N2CCCCC2)o1)c1ccccc1	-4.5	5.7	117.0	-2.2	.
O=C(Nc1ccc(Br)cc1)Nc1ccccc1Cl	6.3	11.8	101.0	-17.4	-0.2
CNC(=S)N/N=C/c1c(C)nn(-c2ccccc2)c1Cl	.	-1.5	98.0	-8.1	.
COc1ccc(OC)c(NC(=O)CSc2nnc(NC(=O)c3ccco3)s2)c1	0.6	-3.9	103.0	-2.8	.
COc1ccc(OC)c(S(=O)(=O)NC2CCN(Cc3ccccc3)CC2)c1	11.9	7.0	100.0	-4.5	.
CCCc1cc(=O)oc2cc(OCC(=O)NCCN3CCOCC3)c(Cl)cc12	.	-2.7	101.0	-14.6	.
COc1cc(-c2cc(C(=O)N3CCN(c4ccccn4)CC3)c3ccccc3n2)cc(OC)c1OC	-6.1	4.1	103.0	-6.2	-5.5
CC(C)C(NS(=O)(=O)c1ccc2c(c1)C(C)(C)C(=O)N2C)C(=O)NCc1ccccc1Cl (stereo not given)	74.2*	1.2	106.0	-5.8	-15.4
Cc1nn(-c2cc(N3CCOCC3)ccc2N)c(=O)c2ccccc12	63.8*	4.2	97.0	-4.1	1.2
COc1ccc2c(c1)CCC1(C)CC(=O)C(Br)=C21 (stereo not given)	.	2.6	100.0	-10.4	.
O=c1c2[nH]c3ccc(F)cc3c2ncn1CCN1CCOCC1	4.1	-3.1	91.0	.	.
COc1ccc(OC)c(S(=O)(=O)NCC(c2ccco2)S(=O)(=O)c2ccccc2)c1 (stereo not given)	76.2*	0.9	101.0	-2.0	0.0
S=C(NCCC(c1ccccc1)c1ccccc1)Nc1cccc(Cl)c1	93.4*	-1.4	100.0	-5.1	-5.5
CC1CN(C(=O)Cn2c(=O)oc3ccccc32)CC(C)O1 (stereo not given)	-9.2	-1.4	96.0	-2.6	-14.8
Cc1cccc(NC(=O)C2CCN(C(=O)c3ccc(F)cc3)CC2)n1	1.5	3.7	97.0	-6.5	0.7
CCNc1nc2c(c(=O)n(C)c(=O)n2C)n1Cc1ccc(Cl)cc1	56.6*	2.5	97.0	-5.7	5.4
SMILES	VLA-4 inh	Granule exo inh	ABCB6 inh 2	CaV13 FRET inh	VLA-4 mod pick
Cc1cc(Cl)ccc1Oc1ccccc1C(=O)CC#N	41.4	5.5	97.0	-3.0	-15.1
COCC(=O)NCc1ccc2c(c1)OCO2	52.6*	-1.7	100.0	-5.7	-7.6
C=CCC[C@H](Cc1ccc(F)cc1)C(=O)OC[C@@H](C)NC(=O)[C@@H](CC=C)CC(=O)N[C@H](CO)Cc1ccccc1	15.6	-8.8	96.0	-6.6	.
O=C(NCc1ccc(S(=O)(=O)Nc2ccccc2Cl)s1)c1ccccc1	-7.2	0.8	105.0	-5.0	.
Cc1ccc(S(=O)(=O)Nc2ccc(N(C)C)cc2)cc1	8.2	1.8	103.0	-6.5	4.7
Cc1cccc(OCCCN2CCC(C(O)(c3ccccc3)c3ccccc3)CC2)c1	.	.	.	-8.3	.

Screening data (PubChem)
